# Results as given in PubChem BioAssay.
# Activity calls are given as the source filed them. Unless noted, how the calls were made is not given here.
# Experiments:
# [1] = compound effects on lung adenocarcinoma cell viability – A549, calcein-AM fluorescence, 48 h, basal, profiling panel (AID 1162); details: higher = more signal; further: test concentration not given here
# [2] = compound effects on differentiated 3T3-L1 adipocyte viability – cell-based, 3T3-L1 adipocytes, calcein-AM fluorescence, 48 h, basal, profiling panel (AID 1163); details: 3T3-L1 adipocytes viability, higher = more signal; further: test concentration not given here
# [3] = compound effects on hepatocellular carcinoma cell viability – HepG2, calcein-AM fluorescence, 48 h, basal, profiling panel (AID 1164); details: higher = more signal; further: test concentration not given here
# [4] = compound effects on multiple myeloma cell viability – MM1S, calcein-AM fluorescence, 48 h, basal, profiling panel (AID 1165); details: higher = more signal;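 further: viability of MM1S multiple myeloma cells under basal unstimulated conditions; test concentration not given here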
# [5] = calcein-AM signal in unstimulated myeloma cells – cell-based, calcein-AM fluorescence, 48 h, PK04 Diversity Set, profiling panel (AID 1166); details: RPMI8226 myeloma viability, higher = more signal;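 further: cells grown under basal conditions without added stimulus; test concentration not given here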
# [6] = JC-1 mitochondrial signal, unstimulated HepG2 cells – cell-based, JC-1 fluorescence, 24 h, 100 nL compound, profiling panel (AID 1167); details: HepG2 mitochondrial potential, higher = more signal; further: test concentration not given here
# [7] = JC-1 mitochondrial signal, unstimulated adipocytes – cell-based, JC-1 fluorescence, 3T3-L1 adipocytes, 24 h, 100 nL compound, profiling panel (AID 1168); details: JC-1 mitochondrial fluorescence, higher = more signal, called active from +8 up or from −8 down; further: test concentration not given here
# [8] = JC-1 mitochondrial signal, unstimulated myeloma cells – cell-based, JC-1 fluorescence, RPMI8226, 24 h, 100 nL compound, profiling panel (AID 1169); details: JC-1 mitochondrial potential fluorescence, higher = more signal; further: test concentration not given here
# [9] = JC-1 mitochondrial signal, unstimulated MM1S myeloma – cell-based, JC-1 fluorescence, 24 h, 100 nL compound, profiling panel (AID 1170); details: MM1S mitochondrial potential, higher = more signal; further: test concentration not given here
# [10] = resazurin metabolic signal in A549 cells – cell-based, resazurin fluorescence, 24 h, PK04 Diversity Set, profiling panel (AID 1171); details: A549 viability, higher = more signal, called active from +8 up or from −8 down; further: test concentration not given here
# [11] = resazurin metabolic signal in HepG2 cells – cell-based, resazurin fluorescence, 24 h, PK04 Diversity Set, profiling panel (AID 1172); details: HepG2 viability, higher = more signal; further: test concentration not given here
# [12] = budding yeast growth changes without added modifier – OD600, strain BY4716, 24 h, basal condition, primary screen (AID 1173); details: S. cerevisiae BY4716 growth, OD600, 24 h; higher = more signal, called active from +8 up or from −8 down
# [13] = viability profiling in MM1S myeloma cells – cell-based, resazurin fluorescence, basal, 24 h, PK04 Diversity Set, profiling panel (AID 1174); details: higher = more signal, called active from +8 up or from −8 down; further: test concentration not given here
# [14] = target: Dihydroorotate dehydrogenase (quinone), mitochondrial (Plasmodium falciparum (isolate 3D7)) (UniProt Q08210); assay: inhibition of P. falciparum DHODH – biochemical, C-terminal His tag, absorbance 600 nm, primary screen (AID 1175); details: PfDHODH enzyme, DCIP absorbance 600 nm; higher = more signal, called active from +8 up or from −8 down;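 further: recombinant parasite enzyme with a five histidine tag at its C terminus; test concentration not given here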
# [15] = inhibition of PAO1 biofilm formation – strain PAO1, LB-PBS medium, absorbance 600 nm, primary screen (AID 1176); further: test concentration not given here; details: P. aeruginosa PAO1 growth/biofilm, A600, 12 h; higher = more signal
# [16] = growth modulation of vineyard yeast isolate – strain RM11-1a, OD600, basal, 24 h, primary screen (AID 1177);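 further: cultures grown under basal conditions with no added stressor; test concentration not given here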; details: S. cerevisiae RM11-1a growth, OD600, 24 h; higher = more signal, called active from +8 up or from −8 down
# [17] = growth of efflux-deficient E. coli DRC39 – strain DRC39, OD650, 24 h, E. coli filamentation inducers, primary screen (AID 1178);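 further: growth measured as culture turbidity by optical density at 650 nm; test concentration not given here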; details: E. coli DRC39 acrAB, higher = more signal, called active from +8 up or from −8 down
# [18] = growth of efflux-deficient E. coli DRC39 – strain DRC39, OD650, 48 h, E. coli filamentation inducers, primary screen (AID 1179);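 further: screen aims at cell division blockers that make cells filament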; details: E. coli DRC39 delta-acrAB growth, higher = more signal, called active from +8 up or from −8 down
# [19] = viability profiling in RPMI8226 myeloma cells – cell-based, resazurin fluorescence, basal, 24 h, PK04 Diversity Set, profiling panel (AID 1180); details: higher = more signal;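 further: RPMI8826 multiple myeloma cell line at 5000 cells per well; test concentration not given here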
# [20] = target: E3 ubiquitin-protein ligase XIAP (Homo sapiens) (UniProt P98170); assay: small molecules binding XIAP protein – biophysical, small-molecule microarray, fluorescence 635 nm, primary screen (AID 1181); details: higher = more signal;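 further: score merges 667 nm emission and signal to noise over triplicate slides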
# E3 ubiquitin-protein ligase XIAP (Homo sapiens), sequence (P98170 whole entry, looked up): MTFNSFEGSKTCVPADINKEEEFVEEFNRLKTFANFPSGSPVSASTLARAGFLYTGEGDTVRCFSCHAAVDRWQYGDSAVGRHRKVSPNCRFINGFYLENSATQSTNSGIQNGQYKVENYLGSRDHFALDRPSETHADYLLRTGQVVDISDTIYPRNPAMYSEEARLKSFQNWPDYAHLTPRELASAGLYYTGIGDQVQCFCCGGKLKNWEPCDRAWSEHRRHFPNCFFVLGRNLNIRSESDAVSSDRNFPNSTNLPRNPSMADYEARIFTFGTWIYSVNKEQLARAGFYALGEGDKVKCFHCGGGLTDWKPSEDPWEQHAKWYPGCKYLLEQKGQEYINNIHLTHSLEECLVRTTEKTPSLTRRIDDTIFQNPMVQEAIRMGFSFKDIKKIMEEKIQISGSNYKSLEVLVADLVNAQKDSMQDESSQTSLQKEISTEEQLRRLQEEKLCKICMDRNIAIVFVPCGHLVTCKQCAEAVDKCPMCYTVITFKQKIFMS
# Dihydroorotate dehydrogenase (quinone), mitochondrial (Plasmodium falciparum (isolate 3D7)), sequence (Q08210 whole entry, looked up): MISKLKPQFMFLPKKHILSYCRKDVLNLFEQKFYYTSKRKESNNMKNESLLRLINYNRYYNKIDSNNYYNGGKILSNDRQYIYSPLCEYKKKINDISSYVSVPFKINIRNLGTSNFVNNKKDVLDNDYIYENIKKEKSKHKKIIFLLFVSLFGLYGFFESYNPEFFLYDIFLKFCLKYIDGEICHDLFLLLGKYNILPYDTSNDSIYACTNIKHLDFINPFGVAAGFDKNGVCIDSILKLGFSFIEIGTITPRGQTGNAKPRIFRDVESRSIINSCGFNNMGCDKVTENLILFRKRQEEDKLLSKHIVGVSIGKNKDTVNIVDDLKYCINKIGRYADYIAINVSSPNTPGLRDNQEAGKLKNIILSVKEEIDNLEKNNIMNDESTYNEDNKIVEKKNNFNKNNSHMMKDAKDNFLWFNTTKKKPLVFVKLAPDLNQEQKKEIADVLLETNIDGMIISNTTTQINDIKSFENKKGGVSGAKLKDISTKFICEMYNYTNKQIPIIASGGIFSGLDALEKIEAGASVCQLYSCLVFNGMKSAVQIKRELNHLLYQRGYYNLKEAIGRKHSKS
compound,measurement,setting,value
COc1cc2c(cc1OC)CN(C(=O)[C@@H]1[C@H]3C(=O)O[C@H](c4ccccc4)[C@H](c4ccccc4)N3[C@H](c3ccc(O)cc3)[C@@]13C(=O)Nc1ccc(C#CC4=CCCCC4)cc13)CC2,z-score,[1],0.434
same,z-score,[2],0.641
same,z-score,[3],0.618
same,z-score,[4],-0.126
same,z-score,[5],-1.58
same,z-score,[6],-0.948
same,z-score,[7],0.165 (inactive)
same,z-score,[8],-0.733
same,z-score,[9],0.328
same,z-score,[10],0.175 (inactive)
same,z-score,[11],0.192
same,z-score,[12],0.45 (inactive)
same,z-score,[13],0.466 (inactive)
same,composite z-score,[14],-0.151 (inactive)
same,z-score,[15],0.297 (inactive)
same,z-score,[16],1.48 (inactive)
same,z-score,[17],-0.0342 (inactive)
same,z-score,[18],0.675 (inactive)
same,z-score,[19],0.233
same,composite z-score,[20],-0.0108
COC(=O)C1(CC(C)C)C=C2C(=C(C)C(=O)C2C)CN1 (stereo not given),z-score,[1],-1.23
same,z-score,[2],-0.291
same,z-score,[3],-1.14
same,z-score,[4],-0.945
same,z-score,[5],-1.77
same,z-score,[6],-1.04
same,z-score,[7],-1.83 (inactive)
same,z-score,[8],0.147
same,z-score,[9],-0.92
same,z-score,[10],-0.726 (inactive)
same,z-score,[11],-1.23
same,z-score,[12],1.84 (inactive)
same,z-score,[13],-1.78 (inactive)
same,composite z-score,[14],-1.11 (inactive)
same,z-score,[15],0.715 (inactive)
same,z-score,[16],0.386 (inactive)
same,z-score,[17],-0.43 (inactive)
same,z-score,[18],-0.078 (inactive)
same,z-score,[19],-1.8
same,composite z-score,[20],0.0408
[N-]=[N+]=Nc1ccccc1C[C@@]1(C(=O)NCc2ccccc2)N=C(c2ccc(OCCCO)cc2)O[C@@H]1c1ccccc1,z-score,[1],-1.36
same,z-score,[2],0.902
same,z-score,[3],-1.78
same,z-score,[4],-2.51
same,z-score,[5],-3.76
same,z-score,[6],1.45
same,z-score,[7],-0.739 (inactive)
same,z-score,[8],-1.3
same,z-score,[9],-0.738
same,z-score,[10],0.808 (inactive)
same,z-score,[11],0.508
same,z-score,[12],-0.0233 (inactive)
same,z-score,[13],-1.71 (inactive)
same,composite z-score,[14],0.889 (inactive)
same,z-score,[15],2.51 (inactive)
same,z-score,[16],1.17 (inactive)
same,z-score,[17],0.712 (inactive)
same,z-score,[18],-0.489 (inactive)
same,z-score,[19],-0.564
same,composite z-score,[20],0.204
Cc1ccc(S[C@]2(C(=O)NC(C)C)CC(=O)N(Cc3ccccc3)[C@@H]2c2ccc(CO)cc2)cc1,z-score,[1],1.72
same,z-score,[2],-0.089
same,z-score,[3],1.15
same,z-score,[4],0.0456
same,z-score,[5],1.23
same,z-score,[6],1.18
same,z-score,[7],0.391 (inactive)
same,z-score,[8],0.135
same,z-score,[9],-0.177
same,z-score,[10],-0.3 (inactive)
same,z-score,[11],0.15
same,z-score,[12],-0.0962 (inactive)
same,z-score,[13],-0.792 (inactive)
same,composite z-score,[14],-1.33 (inactive)
same,z-score,[15],0.637 (inactive)
same,z-score,[16],-0.949 (inactive)
same,z-score,[17],1.19 (inactive)
same,z-score,[18],1.62 (inactive)
same,z-score,[19],1
same,composite z-score,[20],-0.177
COc1ccc(C#Cc2ccc3c(c2)[C@]2(C(=O)N3)[C@H](c3ccccc3OCCO)N3[C@H](c4ccccc4)[C@H](c4ccccc4)OC(=O)[C@H]3[C@@H]2C(=O)NC[C@H](O)c2ccccc2)cc1,z-score,[1],-1.22
same,z-score,[2],0.449
same,z-score,[3],-1.88
same,z-score,[4],-2.85
same,z-score,[5],-4.12
same,z-score,[6],-1.21
same,z-score,[7],3.95 (inactive)
same,z-score,[8],-0.957
same,z-score,[9],-1.66
same,z-score,[10],-1.01 (inactive)
same,z-score,[11],0.328
same,z-score,[12],2.05 (inactive)
same,z-score,[13],-2.59 (inactive)
same,composite z-score,[14],-17.2 (active)
same,z-score,[15],1.08 (inactive)
same,z-score,[16],2.25 (inactive)
same,z-score,[17],0.158 (inactive)
same,z-score,[18],-0.438 (inactive)
same,z-score,[19],-3.95
same,composite z-score,[20],0.0655
O=C/C=C/c1ccc(-c2ccccc2)cc1,z-score,[1],0.252
same,z-score,[2],0.919
same,z-score,[3],-1.45
same,z-score,[4],-3.23
same,z-score,[5],-4.15
same,z-score,[6],-0.253
same,z-score,[7],0.965 (inactive)
same,z-score,[8],-0.853
same,z-score,[9],-3.05
same,z-score,[10],-0.539 (inactive)
same,z-score,[11],-0.0736
same,z-score,[12],-18.6 (active)
same,z-score,[13],-1.08 (inactive)
same,composite z-score,[14],-2.53 (inactive)
same,z-score,[15],-0.944 (inactive)
same,z-score,[16],-21.6 (active)
same,z-score,[17],1.29 (inactive)
same,z-score,[18],0.917 (inactive)
same,z-score,[19],-5.15
same,composite z-score,[20],0.0097
C=CCOC(=O)[C@@H]1[C@H]2C(=O)O[C@H](c3ccccc3)[C@H](c3ccccc3)N2[C@H](c2ccc(OCCOC(=O)[C@@H]3C[C@@H]4C(=O)N[C@@H](CC(C)C)C(=O)N4[C@@H]3c3ccc(O)cc3)cc2)[C@@]12C(=O)Nc1ccc(I)cc12,z-score,[1],-0.226
same,z-score,[2],0.175
same,z-score,[3],-0.0024
same,z-score,[4],0.26
same,z-score,[5],1.31
same,z-score,[6],-1.61
same,z-score,[7],0.872 (inactive)
same,z-score,[8],-0.575
same,z-score,[9],-0.925
same,z-score,[10],0.595 (inactive)
same,z-score,[11],0.438
same,z-score,[12],0.893 (inactive)
same,z-score,[13],0.246 (inactive)
same,composite z-score,[14],-1.42 (inactive)
same,z-score,[15],0.848 (inactive)
same,z-score,[16],1.75 (inactive)
same,z-score,[17],0.703 (inactive)
same,z-score,[18],-0.215 (inactive)
same,z-score,[19],0.676
same,composite z-score,[20],0.155
C=C(CC1([C@@H](NP(=O)(c2ccccc2)c2ccccc2)[C@H]2C[C@@H]2CCCC)CC1)c1cccc(OC)c1,z-score,[1],-1.61
same,z-score,[2],-0.803
same,z-score,[3],-0.96
same,z-score,[4],-3.47
same,z-score,[5],-4.72
same,z-score,[6],-1.28
same,z-score,[7],-0.532 (inactive)
same,z-score,[8],-0.799
same,z-score,[9],-0.366
same,z-score,[10],6.21 (inactive)
same,z-score,[11],2.56
same,z-score,[12],2.17 (inactive)
same,z-score,[13],1.08 (inactive)
same,composite z-score,[14],-0.0873 (inactive)
same,z-score,[15],0.0944 (inactive)
same,z-score,[16],1.61 (inactive)
same,z-score,[17],-0.283 (inactive)
same,z-score,[18],-0.216 (inactive)
same,z-score,[19],3.23
same,composite z-score,[20],0.219
C=C(CCCC)/C(=C/C[C@@H](OC(C)=O)c1cccc(OCCO)c1)c1cc(C(=O)OC)ccc1OC,z-score,[1],0.771
same,z-score,[2],0.204
same,z-score,[3],0.622
same,z-score,[4],-2.41
same,z-score,[5],-1.98
same,z-score,[6],1.44
same,z-score,[7],-0.288 (inactive)
same,z-score,[8],0.186
same,z-score,[9],-0.679
same,z-score,[10],1.25 (inactive)
same,z-score,[11],0.978
same,z-score,[12],1.12 (inactive)
same,z-score,[13],0.0348 (inactive)
same,composite z-score,[14],-0.943 (inactive)
same,z-score,[15],0.0599 (inactive)
same,z-score,[16],0.523 (inactive)
same,z-score,[17],0.508 (inactive)
same,z-score,[18],0.583 (inactive)
same,z-score,[19],0.1
same,composite z-score,[20],-0.0447
